GRP78 ERSR act = qHTS for Inducers of the Endoplasmic Reticulum Stress Response (ERSR) in Human Glioma: qHTS; U87-MG GRP78 promoter luciferase reporter, 16 h; Potency, µM, inactives show at the top dose activation, usual class: activators; hit rate 0.02% among 420,000; further: potency means the concentration at half of the fitted maximal effect; series mostly up to about 76 µM; % of control where 0% means no effect; nearly all actives have a fitted effect of over 35% in size
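Stably transfected U87-MG human glioma cells carrying a GRP78-based luminescent sensor were seeded at 1000 cells/well, pin-dosed with compounds and incubated 16 h. Luciferase reagent was then added, and end-point luminescence was read after 10 min at room temperature.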
ClpP mod = qHTS Assay for Activators of ClpP; Potency, µM (series often up to 57.5 µM), inactives show at the highest dose activity change, negative = active; hit rate 1.9% among 340,000; AID 651965, 2013; ATP-dependent Clp protease proteolytic subunit (Bacillus subtilis (strain 168)), P80244; purified B. subtilis ClpP, FRET peptide cleavage, 20 min; active means well fitted falling curve with a large enough effect; inconclusive means small, poorly fitted or top-dose-only effect; inactive means no such curve, though single readings can be large or run the other way; further: potency means the concentration at half of the fitted maximal effect; the source files actives as falling curves though it sought activators and does not explain the sign; nearly all actives have a fitted effect of over 65% in size
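Buffer: 100 mM Tris/HCl pH8, 100 mM KCl, 0.05% low protease BSA, 2.5% glycerol, 0.01% Tween-20. ClpP 10 microg/mL final; 20 min RT; delta FRET normalized to ADEP and DMSO controls.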
TCR activator = Activators of T cell receptors: qHTS campaign. AID 504894, 2011. 330,000 tested, under 10 active. Potency, µM (top dose mostly 9.22 µM), inactives show at the top dose activation of IL-2 secretion, usual class: activators. primary human leukocytes, anti-CD3, IL-2 HTRF, 48 h; further: % of control where 0% means no effect
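Human primary leukocytes + a-CD3 beads + cpd, 48 hr; IL-2 in supernatant by HTRF (ex 320nm / em 665nm). No co-stimulatory signal supplied.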
Mito fusion yeast = qHTS Assay for Small Molecule Inhibitors of Mitochondrial Division or Activators of Mitochondrial Fusion; S. cerevisiae fusion-defective mutant growth rescue, CellTiterGlo 48 h; Potency, µM (series often up to 46.1 µM), for the others: at the top dose growth rescue (activation), most hits filed as activators; hit rate 0.23% among 320,000; AID 485298, 2010; further: potency means the concentration at half of the fitted maximal effect; % of control where 0% means no effect; nearly all actives have a fitted effect of over 45% in size
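Read-out: ATP-based luminescence (CellTiterGlo, 10 min ambient) reporting growth of fusion-defective ts yeast after 48 hours at 37C on glycerol/ethanol YPEG medium in the presence of compound.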
A-T KAP1 phos = qHTS Assay for Identifying a Potential Treatment of Ataxia-Telangiectasia; hit rate 0.19% among 320,000; F2112 A-T fibroblasts, KAP-1 phosphorylation AlphaLISA; neocarzinostatin DNA damage 30 min before lysis; Potency, µM (titrated, usually from 57.5 µM), for inactives: top-dose activation, hits mostly activators; AID 485349, 2010; further: potency means the concentration at half of the fitted maximal effect; % of control where 0% means no effect; nearly all actives have a fitted effect of over 45% in size
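ATM-like activity read as KAP-1 phosphorylation via AlphaLISA donor/acceptor antibody pairs after lysis and 6 hr at 25C. Cells were ATM-null patient fibroblasts (F2112, hTERT), dosed 60 min, then exposed to the DSB inducer NCS for 30 min.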
MBNL1 CUG block = qHTS Assay for Inhibitors of MBNL1-poly(CUG) RNA binding | Potency, µM (titrated, usually from 57.5 µM), for inactives: at the highest dose activity change, negative = inhibition, most hits filed as inhibitors | hit rate 0.036% among 280,000 | TR-FRET MBNL1-His/biotin-(CUG)12 binding, 665/545 ratio; active means well fitted inhibition curve with a large enough effect in the signal ratio, with a control signal flat, not every such curve was filed as active; inconclusive means small, poorly fitted or top-dose-only effect, or effect the other way, or a change in a side signal; inactive means no such curve, though single readings can be large or run the other way; the % refers to the signal ratio; further: potency means the concentration at half of the fitted maximal effect; on the % scale 0 is the no-effect control and ±100 the full control effect
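Compounds (final 92 nM to 58 uM) are added to His-tagged MBNL1 and biotin-(CUG)12, then terbium anti-His antibody and streptavidin-XL665 (5 nM final). After 60 min at room temperature, the 665/545 nm ratio is read.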
* hit, by the source's call; ? = inconclusive; nt = no result shown; ! = not confirmed by another sample; [ ] = dose if it differs, or a comment. This is a sample that favours compounds with a hit; in the whole collection about 1.8% have one here. Unless noted, the call rests on the fitted dose curve; in most records, active means well fitted curve in the direction sought with a large enough effect; inconclusive means small, poorly fitted or top-dose-only effect, or another doubt; inactive means no such curve, though single readings can be large; an effect the other way counts as inactive or inconclusive.

SMILES | GRP78 ERSR act | ClpP mod | TCR activator | Mito fusion yeast | A-T KAP1 phos | MBNL1 CUG block
CC1Cc2ccccc2C[N+]1(C)CC(=O)c1ccc(I)cc1 (configuration not stated) | -5% | 1% | nt | nt | nt | nt
CCc1ccc2[nH]c(=O)c(CN(Cc3cccs3)Cc3nnnn3Cc3ccccc3)cc2c1 | -1% | ? | nt | nt | nt | nt
COc1ccc2oc(C(=O)Nc3nnc(C)s3)c(C)c2c1 | -5% | 28µM* | 8% | 7% | ? | nt
CC(C)(C)CC(=O)Nc1ccc(-c2nnc3n2CCCCC3)cc1 | -3% | -1% | 8% | 0% | 8% | -8%
CCOc1ccc(CNc2ccc3c(c2)ncn3C(C)(C)C)cc1 | 5% | -27% | 7% | -32% | -20% | -3%
Cc1ncc2c(c1CNC(=O)c1ccc3c(c1)OCO3)CCN(C(=O)/C=C/c1ccc(Cl)cc1)C2 | -4% | nt | nt | nt | nt | nt
CCCc1c(C)[nH]c2nc3ccccc3n2c1=O | 3% | 2% | -1% | -30% | 16% | 8%
O=C(c1c[nH]c2ccc(S(=O)(=O)N3CCC4(CC3)OCCO4)cc2c1=O)N1CCOCC1 | -3% | 16µM* | -2% | -4% | 4% | -12%
CN1CCN2c3ccccc3Cc3ccccc3C2C1 (configuration not stated) | 35µM*! | 0% | 6% | -2% | 11% | ?
CC(C)(CO)C(O)C(=O)NCCCC(=O)O (configuration not stated) | -3% | nt | nt | nt | nt | nt
CCOC(=O)c1[nH]c2cc3c(cc2c1NC(=O)CN1CCC2(CC1)OCCO2)OCO3 | -2% | ? | 0% | 2% | 8% | ?
CC(C)c1c(C(=O)NCC2(N3CCCCC3)CCCC2)cnn1-c1nccc(-c2ccco2)n1 | 1% | nt | nt | nt | nt | nt
Oc1oc(-c2ccccc2)nc1C=Nc1cccc2ccccc12 | 1% | 7% | -8% | 11µM* | 2% | -2%
Cc1cc(C)c(C#N)c(N2CCSCC2)n1 | -4% | 35µM* | -5% | -3% | -4% | -12%
C=CCNc1nc(N2CCCCC2)c(C#N)c2c1CN(Cc1ccccc1)CC2 | -3% | 28µM* | 0% | 3% | 6% | 11%
CC(C)CCSc1nc(N)c(C#N)cc1C#N | 1% | 32µM* | -7% | 11µM* | 2% | ?
CCn1cc(/C=N/NS(=O)(=O)c2ccc(OC)cc2)c(C)n1 | -3% | 32µM* | 2% | -3% | 2% | -14%
CCn1nc(C)c(/C=N/NC(=O)Cn2nnnc2N)c1C | -3% | ? | -1% | -3% | -11% | -11%
COc1ccc(OC)c(-c2cc(C(=O)N3CCc4ccccc4C3)no2)c1 | 0% | 25µM* | 6% | 30% | 7% | -15%
CN(C)CC[C@H](c1ccc(Br)cc1)c1ccccn1 | -5% | nt | nt | nt | nt | nt
COc1cc(CN2CCC3(CCC(CNC(=O)c4ccco4)O3)CC2)ccc1O (configuration not stated) | -1% | nt | nt | nt | nt | nt
Cc1c(C(=O)Nc2cccc(-c3nc4ccccc4s3)c2)oc2ccccc12 | -1% | 22µM* | nt | nt | nt | nt
COCc1c(Br)c(C)[nH]c(=O)c1C#N | -16% | 14µM* | 6%[46.1 µM] | -7% | 3% | 11%
CCN1CCN(c2oc(-c3ccc(OC)cc3)nc2C#N)CC1 | 1% | 3.2µM* | nt | nt | nt | nt
COc1ccccc1CNC(=O)c1cc2cccc3c2n1CCS3 | -2% | ? | nt | nt | nt | nt
SMILES | GRP78 ERSR act | ClpP mod | TCR activator | Mito fusion yeast | A-T KAP1 phos | MBNL1 CUG block
Cc1ccc(OCC(=O)N(Cc2ccccc2)C(C)(C)C)c([N+](=O)[O-])n1 | 1% | -2% | 3%[46.1 µM] | -25% | -4% | ?
CC(=O)c1cn(CC(=O)Nc2ccccc2F)c2ccccc12 | -6% | nt | 0% | 1% | -8% | -2%
Cc1cccc(-n2cc(-c3ccccc3)c3c(N4CCC(C)CC4)ncnc32)c1 | -1% | 28µM* | nt | nt | nt | nt
CC(=O)[C@@]1(O)CC[C@H]2[C@@H]3C=C(Cl)C4=CC(=O)CC[C@]4(C)[C@H]3CC[C@@]21C | -4% | nt | nt | nt | nt | nt
COc1ccc(C2Nc3ccccc3C(=O)N2c2ccc(C)cc2)cc1Cn1nc(C)c([N+](=O)[O-])c1C (configuration not stated) | 3% | -5% | -4% | 4% | -5% | -6%
CNc1nn(-c2cccc(Cl)c2)nc1N | 1% | 32µM* | 4% | 5% | -5% | 1%
O=C(NCCc1ccccn1)C1CC12CCN(C(=O)c1cccc(C(F)(F)F)c1)CC2 (configuration not stated) | -8% | nt | nt | nt | nt | nt
O=C(CNC(c1ccccc1)c1ccccc1)Nc1c(F)cccc1F | -4% | -1% | -4%[46.1 µM] | 16% | -3% | nt
COCc1ccc(CN2CCOc3c(cc(-c4cc(C)c5cccc(OC)c5n4)cc3OC)C2)o1 | -5% | nt | nt | nt | nt | nt
Cc1nc(NCc2c(C)nn(C)c2Cl)sc1-c1ccn(CC2COc3ccccc3O2)n1 (configuration not stated) | -2% | nt | nt | nt | nt | nt
